Test: qHTS profiling of the MIPE4 collection as inhibitors of Plasmodium falciparum (DD2) proliferation (AID 743345)
Conditions: P. falciparum Dd2 in erythrocytes, SYBR Green DNA, 72 h; at 28.5 µM (top of the series) unless noted
Text: Plasmodium falciparum is a virulent malarial parasite that kills 1-2 million people worldwide each year. Transmitted by mosquitoes, the sporozoite form of the parasite enters the blood stream to infect hepatocytes, where they become merozoites that infect red blood cells (erythrocytes). Within erythrocytes, merozoites begin a […] cycle of growth and division, after which the parasite is released to infect new red blood cells. Gametocytes, which form within erythrocytes as well, circulate in the bloodstream and are ingested by the mosquito, thereby completing the life cycle. To profile malarial isolates for differential chemical responses and to identify inhibitors of malarial growth, an assay that measures P. falciparum growth and replication within erythrocytes was employed. This assay uses a DNA binding fluorescent dye (SYBR Green) to detect parasite DNA following cell lysis. Because mature erythrocytes lack DNA, only Plasmodium-derived DNA is detected.
The SYBR Green viability assay was adapted from a method described previously (Plouffe et al., 2008). For screening 3 ul culture medium was dispensed into 1536 well black clear bottom plates (Aurora Biotechnologies) using a Multidrop Combi (Thermo Fisher Scientific Inc.), 23 nL compounds in DMSO were added by a pin tool (Kalypsys), and 5 ul of erythrocytes infected with P. falciparum (0.3% parasitemia, 2.5% hematocrit final concentration) were added. The plates were incubated at 37 C in a humidified incubator in 5% CO2 for 72 h, and 2 ul lysis buffer (20 mM Tris HCl, 10 mM EDTA, 0.16% saponin, 1.6% triton X, 10X SYBR Green I supplied as 10,000X […] by Invitrogen) was added to each well. The plates were mixed for 25 sec with gentle shaking and incubated overnight at room temperature in the dark. The following morning, fluorescence intensity at 485(14) nm excitation and 535(25) nm emission wavelengths was measured on an EnVision (Perkin Elmer) plate reader. Plate reads were normalized relative to the control inhibitor (0.29 uM artemisinin) and vehicle (DMSO) wells present on each plate and then corrected by an algorithm using vehicle-only control plates at the beginning and end of the compound plate stack.

Compound	parasite growth remaining, % of DMSO control (lower = more inhibition)
CN1CCC(=C2c3ccccc3C=Cc3ccccc32)CC1	36%
Cn1ccc2cc3c(cc21)CCN3C(=O)Nc1cccnc1	72.7%
NCCc1cnc[nH]1	101%
O=C1Cc2cc(CCN3CCN(c4nsc5ccccc45)CC3)c(Cl)cc2N1	21.2%
CN(C)c1nc(N(C)C)nc(N(C)C)n1	102%
CN(C)C(=N)N=C(N)N	99.4%
CC(C)NCC(O)COc1ccc(CCOCC2CC2)cc1 (stereo not given)	89.8%
Cc1ccc(-c2cc(C(F)(F)F)nn2-c2ccc(S(N)(=O)=O)cc2)cc1	64.9%
COc1nc(C)nc(Cl)c1NC1=NCCN1	89.9%
C[C@](N)(Cc1ccc(O)c(O)c1)C(=O)O	80%
NCCS(=O)(=O)O	102%
Cc1cc(C(C)(C)C)c(O)c(C)c1CC1=NCCN1	95.8%
CCCNCC(O)COc1ccccc1C(=O)CCc1ccccc1 (stereo not given)	6.97%
Cc1ccccc1N1C(=O)c2cc(S(N)(=O)=O)c(Cl)cc2NC1C (stereo not given)	51%
NCCCCCC(=O)O	91.3%
CC#C[C@]1(O)CC[C@H]2[C@@H]3CCC4=CC(=O)CCC4=C3[C@@H](c3ccc(N(C)C)cc3)C[C@@]21C	45.8%
CCN1CCCC1CNC(=O)c1cc(S(=O)(=O)CC)c(N)cc1OC (stereo not given)	99.9%
NC(=O)OCC(COC(N)=O)c1ccccc1	97.8%
Clc1ccc(C(c2ccccc2Cl)C(Cl)Cl)cc1 (stereo not given)	51.1%
C[C@H]1c2cccc(O)c2C(O)=C2C(=O)[C@]3(O)C(O)=C(C(N)=O)C(=O)[C@@H](N(C)C)[C@@H]3[C@@H](O)[C@@H]21	28.6%

Compound	parasite growth remaining, % of DMSO control (lower = more inhibition)
N[C@@H](Cc1c[nH]c2ccc(O)cc12)C(=O)O	101%
CC(C)(Oc1ccc(C2CC2(Cl)Cl)cc1)C(=O)O (stereo not given)	105% [at 57.5 µM]
O=C1c2c(O)ccc(O)c2C(=O)c2c(NCCNCCO)ccc(NCCNCCO)c21	1.83%
NC(=O)NO	97.5%
C[C@@H]1CC(=O)NN=C1c1ccc(NN=C(C#N)C#N)cc1	6.4%
CC1COc2c(N3CCN(C)CC3)c(F)cc3c(=O)c(C(=O)O)cn1c23 (stereo not given)	84.7%
Cc1cn([C@H]2C=C[C@@H](CO)O2)c(=O)[nH]c1=O	112% [at 57.5 µM]
CC(C)Cc1ccc(C(C)C(=O)O)cc1 (stereo not given)	99.8% [at 9.64 µM]
CC1(CN2CCC(n3c(=O)[nH]c4ccccc43)CC2)OCc2ccccc2-n2cccc21 (stereo not given)	9.37%
CC[N+](CC)(CC)CCOc1cccc(OCC[N+](CC)(CC)CC)c1OCC[N+](CC)(CC)CC	104%
CN1CCC(=C2c3ccccc3CC(=O)c3sccc32)CC1	55.5%
Fc1ccc([C@@H]2CCNC[C@H]2COc2ccc3c(c2)OCO3)cc1	39.5%
CN1CCN(CCCN2c3ccccc3Sc3ccc(Cl)cc32)CC1	13%
Cc1ccc(C(=O)Nc2ccc(S(=O)(=O)O)c3cc(S(=O)(=O)O)cc(S(=O)(=O)O)c23)cc1NC(=O)c1cccc(NC(=O)Nc2cccc(C(=O)Nc3cc(C(=O)Nc4ccc(S(=O)(=O)O)c5cc(S(=O)(=O)O)cc(S(=O)(=O)O)c45)ccc3C)c2)c1	75.7%
CN(CCOc1ccc(NS(C)(=O)=O)cc1)CCc1ccc(NS(C)(=O)=O)cc1	89.2%
Clc1ccc2c(c1)C(N1CCNCC1)=Nc1ccccc1O2	28.9%
NC12CC3CC(CC(C3)C1)C2	72%
CC[C@@]1(O)C(=O)OCc2c1cc1n(c2=O)Cc2cc3c(CN(C)C)c(O)ccc3nc2-1	16.9%
Cn1cnc2c1c(=O)[nH]c(=O)n2C	7%
NC(CO)C(=O)NNCc1ccc(O)c(O)c1O (stereo not given)	125%
